Our source for the log2 fold change values is the supplement of paper PMC10849652.

About 7,900 targets were measured; listed, in parts, are those with a hit and a random draw of the rest. About 0.6% of all pairs of compound and target were hits. Values without a mark were called inactive.

UniProt Q14789, sequence (Q14789 whole entry, looked up): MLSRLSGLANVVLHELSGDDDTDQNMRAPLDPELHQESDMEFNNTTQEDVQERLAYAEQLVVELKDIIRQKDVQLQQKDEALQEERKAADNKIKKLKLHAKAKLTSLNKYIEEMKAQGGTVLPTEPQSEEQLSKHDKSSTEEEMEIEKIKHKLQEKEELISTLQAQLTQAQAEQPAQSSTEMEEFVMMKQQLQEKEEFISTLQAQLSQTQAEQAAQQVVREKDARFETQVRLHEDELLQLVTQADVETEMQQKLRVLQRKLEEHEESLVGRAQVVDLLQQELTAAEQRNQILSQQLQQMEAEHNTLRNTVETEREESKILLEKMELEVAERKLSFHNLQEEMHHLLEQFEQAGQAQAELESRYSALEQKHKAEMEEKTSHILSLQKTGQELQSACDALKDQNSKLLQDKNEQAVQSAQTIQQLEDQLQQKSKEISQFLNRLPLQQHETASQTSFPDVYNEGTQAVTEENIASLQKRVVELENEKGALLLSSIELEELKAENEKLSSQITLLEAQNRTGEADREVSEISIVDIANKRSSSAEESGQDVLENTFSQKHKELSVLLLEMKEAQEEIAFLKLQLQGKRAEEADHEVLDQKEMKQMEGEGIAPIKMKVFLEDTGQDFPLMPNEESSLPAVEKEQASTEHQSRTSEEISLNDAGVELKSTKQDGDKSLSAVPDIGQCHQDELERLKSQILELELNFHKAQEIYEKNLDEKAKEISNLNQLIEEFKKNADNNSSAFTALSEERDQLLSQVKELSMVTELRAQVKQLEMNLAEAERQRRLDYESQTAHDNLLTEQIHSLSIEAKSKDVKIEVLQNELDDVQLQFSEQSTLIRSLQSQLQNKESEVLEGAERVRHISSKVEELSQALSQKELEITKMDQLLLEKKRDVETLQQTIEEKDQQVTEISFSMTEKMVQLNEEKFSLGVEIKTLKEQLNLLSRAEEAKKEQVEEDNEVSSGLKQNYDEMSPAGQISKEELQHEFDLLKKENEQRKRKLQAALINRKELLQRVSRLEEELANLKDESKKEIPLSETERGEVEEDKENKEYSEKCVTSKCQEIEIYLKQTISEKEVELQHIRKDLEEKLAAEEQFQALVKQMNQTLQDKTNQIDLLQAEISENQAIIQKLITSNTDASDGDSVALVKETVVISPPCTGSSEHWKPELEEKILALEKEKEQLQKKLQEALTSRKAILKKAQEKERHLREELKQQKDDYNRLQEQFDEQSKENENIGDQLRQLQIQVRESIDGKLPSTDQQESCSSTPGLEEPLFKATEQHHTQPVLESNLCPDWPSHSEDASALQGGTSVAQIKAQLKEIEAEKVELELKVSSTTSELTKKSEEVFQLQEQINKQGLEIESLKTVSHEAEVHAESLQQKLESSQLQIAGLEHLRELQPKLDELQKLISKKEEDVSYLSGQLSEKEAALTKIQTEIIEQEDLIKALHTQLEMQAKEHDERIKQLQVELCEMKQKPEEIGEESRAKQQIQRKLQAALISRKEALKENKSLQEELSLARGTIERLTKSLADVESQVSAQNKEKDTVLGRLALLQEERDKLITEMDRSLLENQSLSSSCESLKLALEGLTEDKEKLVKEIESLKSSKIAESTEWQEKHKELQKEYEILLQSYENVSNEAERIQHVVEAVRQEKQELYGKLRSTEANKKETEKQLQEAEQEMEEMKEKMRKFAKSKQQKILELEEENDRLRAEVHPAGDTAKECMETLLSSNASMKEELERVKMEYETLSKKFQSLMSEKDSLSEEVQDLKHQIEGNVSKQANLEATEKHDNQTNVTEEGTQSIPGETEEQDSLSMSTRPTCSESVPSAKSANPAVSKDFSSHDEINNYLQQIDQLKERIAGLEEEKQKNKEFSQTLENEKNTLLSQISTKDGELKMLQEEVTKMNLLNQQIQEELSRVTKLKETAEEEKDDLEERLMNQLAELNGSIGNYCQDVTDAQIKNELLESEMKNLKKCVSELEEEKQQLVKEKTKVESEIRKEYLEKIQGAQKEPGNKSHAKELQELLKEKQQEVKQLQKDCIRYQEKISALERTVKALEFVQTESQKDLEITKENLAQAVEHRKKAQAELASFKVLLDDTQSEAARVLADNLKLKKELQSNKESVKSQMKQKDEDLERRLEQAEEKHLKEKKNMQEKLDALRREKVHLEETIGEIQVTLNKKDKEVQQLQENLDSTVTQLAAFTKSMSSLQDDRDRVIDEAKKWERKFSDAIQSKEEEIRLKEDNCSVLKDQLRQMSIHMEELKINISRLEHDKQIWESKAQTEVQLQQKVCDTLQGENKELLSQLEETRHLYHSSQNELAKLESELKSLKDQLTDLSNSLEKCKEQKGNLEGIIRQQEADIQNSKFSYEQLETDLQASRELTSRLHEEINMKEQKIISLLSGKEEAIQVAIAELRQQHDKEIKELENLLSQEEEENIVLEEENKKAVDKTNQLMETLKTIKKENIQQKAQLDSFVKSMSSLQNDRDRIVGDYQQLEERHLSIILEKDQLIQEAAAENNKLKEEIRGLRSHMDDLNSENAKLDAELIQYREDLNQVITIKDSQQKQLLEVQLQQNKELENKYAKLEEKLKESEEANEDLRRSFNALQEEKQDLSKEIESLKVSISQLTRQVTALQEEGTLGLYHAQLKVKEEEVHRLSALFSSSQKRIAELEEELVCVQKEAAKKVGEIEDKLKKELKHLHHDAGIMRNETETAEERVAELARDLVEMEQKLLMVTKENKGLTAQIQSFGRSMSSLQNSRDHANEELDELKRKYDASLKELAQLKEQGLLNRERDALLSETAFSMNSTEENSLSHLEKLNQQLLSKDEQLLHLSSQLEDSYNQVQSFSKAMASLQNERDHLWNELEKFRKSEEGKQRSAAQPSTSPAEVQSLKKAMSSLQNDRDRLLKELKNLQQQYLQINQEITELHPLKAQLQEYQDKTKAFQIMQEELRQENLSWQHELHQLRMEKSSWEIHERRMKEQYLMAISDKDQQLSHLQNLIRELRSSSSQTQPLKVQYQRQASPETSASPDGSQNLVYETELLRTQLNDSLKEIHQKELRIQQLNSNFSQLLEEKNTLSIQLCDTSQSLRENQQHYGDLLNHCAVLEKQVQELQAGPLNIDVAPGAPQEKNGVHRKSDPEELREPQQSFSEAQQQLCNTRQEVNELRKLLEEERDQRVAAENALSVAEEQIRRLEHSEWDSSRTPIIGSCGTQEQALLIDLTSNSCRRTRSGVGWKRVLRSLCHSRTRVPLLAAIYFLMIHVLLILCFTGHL
UniProt Q16774, sequence (Q16774 whole entry, looked up): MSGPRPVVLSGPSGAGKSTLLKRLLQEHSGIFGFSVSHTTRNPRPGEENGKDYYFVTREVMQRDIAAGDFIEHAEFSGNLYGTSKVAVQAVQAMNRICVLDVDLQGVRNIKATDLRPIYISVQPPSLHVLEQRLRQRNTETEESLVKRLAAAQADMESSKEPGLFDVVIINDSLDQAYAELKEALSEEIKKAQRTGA
UniProt P04066, sequence (P04066 whole entry, looked up): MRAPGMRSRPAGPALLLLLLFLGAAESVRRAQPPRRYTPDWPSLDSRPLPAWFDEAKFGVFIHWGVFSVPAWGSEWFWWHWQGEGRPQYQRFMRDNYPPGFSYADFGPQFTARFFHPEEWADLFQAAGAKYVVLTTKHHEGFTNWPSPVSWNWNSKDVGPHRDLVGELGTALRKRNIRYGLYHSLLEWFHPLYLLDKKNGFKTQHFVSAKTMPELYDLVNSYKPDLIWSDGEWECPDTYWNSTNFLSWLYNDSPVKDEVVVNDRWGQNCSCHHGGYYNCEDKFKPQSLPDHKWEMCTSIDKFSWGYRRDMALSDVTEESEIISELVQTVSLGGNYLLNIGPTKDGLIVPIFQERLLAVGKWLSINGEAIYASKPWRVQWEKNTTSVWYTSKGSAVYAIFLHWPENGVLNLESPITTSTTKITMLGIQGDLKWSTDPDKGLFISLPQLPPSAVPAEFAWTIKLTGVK
UniProt Q9Y3I1, sequence (Q9Y3I1 whole entry, looked up): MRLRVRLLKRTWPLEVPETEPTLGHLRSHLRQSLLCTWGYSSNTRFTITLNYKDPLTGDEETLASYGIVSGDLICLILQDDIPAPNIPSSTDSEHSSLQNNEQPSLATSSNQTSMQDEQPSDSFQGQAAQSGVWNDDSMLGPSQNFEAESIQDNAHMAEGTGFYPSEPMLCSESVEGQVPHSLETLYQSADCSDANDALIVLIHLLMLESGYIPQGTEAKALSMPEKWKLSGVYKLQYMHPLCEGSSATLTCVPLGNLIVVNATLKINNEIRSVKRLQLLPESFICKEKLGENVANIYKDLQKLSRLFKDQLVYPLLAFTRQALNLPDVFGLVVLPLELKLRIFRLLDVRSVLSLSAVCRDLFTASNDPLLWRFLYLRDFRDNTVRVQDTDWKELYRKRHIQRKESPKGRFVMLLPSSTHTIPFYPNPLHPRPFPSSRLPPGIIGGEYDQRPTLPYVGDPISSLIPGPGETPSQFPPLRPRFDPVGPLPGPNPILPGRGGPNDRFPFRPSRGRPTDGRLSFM
UniProt P00367, sequence (P00367 whole entry, looked up): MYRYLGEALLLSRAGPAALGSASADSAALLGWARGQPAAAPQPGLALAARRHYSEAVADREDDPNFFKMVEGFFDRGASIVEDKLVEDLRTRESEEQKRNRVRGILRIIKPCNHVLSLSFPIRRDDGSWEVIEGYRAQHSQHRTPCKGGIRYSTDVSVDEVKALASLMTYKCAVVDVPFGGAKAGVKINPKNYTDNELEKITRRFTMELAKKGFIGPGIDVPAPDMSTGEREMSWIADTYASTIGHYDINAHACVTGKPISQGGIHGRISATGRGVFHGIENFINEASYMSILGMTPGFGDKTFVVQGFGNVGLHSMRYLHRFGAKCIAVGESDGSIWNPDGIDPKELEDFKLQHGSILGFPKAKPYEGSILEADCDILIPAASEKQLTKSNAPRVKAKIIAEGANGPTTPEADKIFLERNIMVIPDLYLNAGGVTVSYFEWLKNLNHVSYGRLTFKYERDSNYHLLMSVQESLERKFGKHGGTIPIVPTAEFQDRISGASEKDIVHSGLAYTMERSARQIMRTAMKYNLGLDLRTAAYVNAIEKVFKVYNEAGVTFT

Compound in the assay: Cn1cncc1[C@@](N)(c1ccc(Cl)cc1)c1ccc2c(c1)c(-c1cccc(Cl)c1)cc(=O)n2C [tipifarnib]
In words: log2 fold change, soluble protein after heating vs DMSO (PISA); higher = thermal stabilisation; K562 cells, 10 uM, 30 min; active = over 0.2 and 3.5 SD of the protein, either way, in both replicates (recomputed). A digest of the protocol:
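Values are thermal stability changes relative to control samples and are taken from duplicates. They are stated as log2 fold changes. Before quantification by TMTpro 16plex LC-MS/MS with equalised channel sums, K562 cells at 2×10^6 cells/mL were treated with 10 μM compound for 30 min, heated in aliquots for 3 min across 48°C-58°C, pooled, extracted in PBS with 0.5% NP-40 at 4°C, and centrifuged at 21,000xg for 90 min to give the soluble supernatant.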
As for FUBP3 (UniProt Q96I24), the log2 fold change is 0.014.
As to FKBP3 (UniProt Q00688), the log2 fold change was -0.01.
With HDAC6 (UniProt Q9UBN7), the log2 fold change is -0.009.
For GALK1 isoform 2 (UniProt P51570), the log2 fold change was -0.136.
Consider IFRD2 isoform 2 (UniProt Q12894), for which the log2 fold change was 0.08.
Regarding FKBP7 (UniProt Q9Y680), the log2 fold change is 0.027.
As to HEATR3 (UniProt Q7Z4Q2), the log2 fold change is -0.011.
In the case of FKBP4 (UniProt Q02790), the log2 fold change is -0.092.
Turning to GABARAPL2 (UniProt P60520), the log2 fold change is -0.003.
The value for GIGYF2 (UniProt Q6Y7W6) was -0.119.
For GSR (UniProt P00390), the log2 fold change is -0.058.
In the case of GNAS (UniProt Q5JWF2), the log2 fold change was 0.005.
With HIST2H2BF isoform 2 (UniProt Q5QNW6), the log2 fold change is -0.018.
Regarding HLTF (UniProt Q14527), the log2 fold change was 0.007.
In the case of GALNT4 (UniProt Q8N4A0), the log2 fold change is 0.038.
Consider FBXO7 (UniProt Q9Y3I1), for which the log2 fold change is 0.072.
For the target GMEB1 (UniProt Q9Y692), the log2 fold change is -0.204.
Regarding GLUD1 (UniProt P00367), the log2 fold change was 0.068.
Turning to FANCI (UniProt Q9NVI1), the log2 fold change is -0.027.
Turning to HDAC10 (UniProt Q969S8), the log2 fold change was 0.046.
Take FUCA1 (UniProt P04066): the log2 fold change was -0.001.
As for GUK1 isoform 2 (UniProt Q16774), the log2 fold change was -0.15.
Regarding GOLGB1 isoform 2 (UniProt Q14789), the log2 fold change is 0.014.
